How the values were obtained:
Experiment in all cases: DAPPL (digital affinity profiling via proximity ligation, sequencing); 10 mM Tris-HCl pH 7.5, 50 mM NaCl, 1 mM DTT, 4% glycerol, room temperature, 30 min; GST-TFs on glutathione beads, 16-mer random dsDNA library, 0.1% formaldehyde crosslink after washing; high values mean tight binding
FLI1 = biological target: T1, FLI1 (Homo sapiens, UniProt Q01543 1-452); conditions: protein: recombinant; tags: N-terminal GST; dsDNA, one strand shown
T1 sequence: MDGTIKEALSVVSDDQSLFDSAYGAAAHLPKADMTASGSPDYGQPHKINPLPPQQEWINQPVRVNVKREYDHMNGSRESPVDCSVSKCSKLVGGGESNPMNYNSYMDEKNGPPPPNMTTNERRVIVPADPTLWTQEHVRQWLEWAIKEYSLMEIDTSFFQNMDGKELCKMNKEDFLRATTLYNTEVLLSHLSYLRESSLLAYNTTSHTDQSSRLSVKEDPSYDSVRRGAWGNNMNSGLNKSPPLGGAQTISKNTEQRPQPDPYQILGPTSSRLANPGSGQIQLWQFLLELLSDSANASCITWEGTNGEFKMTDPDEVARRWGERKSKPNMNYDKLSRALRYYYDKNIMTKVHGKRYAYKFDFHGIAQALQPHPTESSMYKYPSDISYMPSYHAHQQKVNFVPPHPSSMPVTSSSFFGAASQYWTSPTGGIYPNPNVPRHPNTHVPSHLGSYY
Procedure, shortened: (§1)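 GST fusions of human transcription factors were expressed in yeast and captured with glutathione beads. Once given DNA barcodes and pooled alongside a tag-only sample, they were incubated for 30 min at room temperature with 200 nmole of a random double-stranded 16-mer DNA library in Tris/NaCl/DTT/glycerol buffer, then washed, crosslinked (0.1% formaldehyde), proximity-ligated, PCR-amplified and sequenced on an Illumina NextSeq500. The binding signal of each hexamer is its read frequency for a factor divided by its frequency for the tag-only sample.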

ELK1 = biological target: T2, ELK1 (Homo sapiens, UniProt P19419 1-428); conditions: protein: recombinant; tags: N-terminal GST; dsDNA, one strand shown
T2 sequence: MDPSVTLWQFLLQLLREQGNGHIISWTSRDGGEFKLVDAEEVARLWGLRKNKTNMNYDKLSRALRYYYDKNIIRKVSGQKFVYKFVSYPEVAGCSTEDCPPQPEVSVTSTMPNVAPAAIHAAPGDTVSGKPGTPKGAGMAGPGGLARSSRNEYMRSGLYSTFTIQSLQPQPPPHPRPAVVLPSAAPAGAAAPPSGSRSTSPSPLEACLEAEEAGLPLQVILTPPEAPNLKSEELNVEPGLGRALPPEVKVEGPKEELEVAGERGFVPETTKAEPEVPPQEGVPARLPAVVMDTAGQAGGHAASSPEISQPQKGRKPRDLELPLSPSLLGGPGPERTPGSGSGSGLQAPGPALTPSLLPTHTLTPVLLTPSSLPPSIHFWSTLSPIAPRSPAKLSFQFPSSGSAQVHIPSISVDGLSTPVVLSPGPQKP
Procedure, shortened: as §1

GABPA = biological target: T3, GABPA (Homo sapiens, UniProt Q06546 1-454); conditions: protein: recombinant; tags: N-terminal GST; dsDNA, one strand shown
T3 sequence: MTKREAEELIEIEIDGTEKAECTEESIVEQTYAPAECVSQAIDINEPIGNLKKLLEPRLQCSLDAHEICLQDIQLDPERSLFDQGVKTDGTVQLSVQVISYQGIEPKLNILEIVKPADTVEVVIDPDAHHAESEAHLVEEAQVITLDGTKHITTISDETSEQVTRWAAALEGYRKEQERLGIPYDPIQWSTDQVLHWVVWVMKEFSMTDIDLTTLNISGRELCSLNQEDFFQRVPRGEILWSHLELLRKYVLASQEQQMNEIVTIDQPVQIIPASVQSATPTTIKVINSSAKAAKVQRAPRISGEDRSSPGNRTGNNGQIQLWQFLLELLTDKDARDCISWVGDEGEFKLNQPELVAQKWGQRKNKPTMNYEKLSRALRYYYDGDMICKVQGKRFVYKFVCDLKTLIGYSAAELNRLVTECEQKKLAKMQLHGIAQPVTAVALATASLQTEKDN
Procedure, shortened: as §1

ERG = biological target: T4, ERG (Homo sapiens, UniProt P11308 1-479); conditions: protein: recombinant; tags: N-terminal GST; dsDNA, one strand shown
T4 sequence: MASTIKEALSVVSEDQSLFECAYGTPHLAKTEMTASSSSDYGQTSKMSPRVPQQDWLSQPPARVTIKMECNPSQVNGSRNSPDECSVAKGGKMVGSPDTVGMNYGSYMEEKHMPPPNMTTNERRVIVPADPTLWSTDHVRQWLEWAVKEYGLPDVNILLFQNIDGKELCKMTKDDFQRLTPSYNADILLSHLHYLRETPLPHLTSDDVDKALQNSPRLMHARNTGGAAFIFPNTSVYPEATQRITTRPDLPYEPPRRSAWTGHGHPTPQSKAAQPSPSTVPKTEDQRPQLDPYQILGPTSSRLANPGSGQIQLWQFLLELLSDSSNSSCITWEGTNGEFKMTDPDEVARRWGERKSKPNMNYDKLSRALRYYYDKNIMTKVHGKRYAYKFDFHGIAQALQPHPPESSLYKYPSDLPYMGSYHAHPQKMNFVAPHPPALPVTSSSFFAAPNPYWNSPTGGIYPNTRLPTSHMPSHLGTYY
Procedure, shortened: as §1

ELF1 = ELF1 (Homo sapiens, UniProt P32519 1-619); conditions: protein: recombinant; tags: N-terminal GST; dsDNA, one strand shown
Sequence of ELF1 (P32519 whole entry): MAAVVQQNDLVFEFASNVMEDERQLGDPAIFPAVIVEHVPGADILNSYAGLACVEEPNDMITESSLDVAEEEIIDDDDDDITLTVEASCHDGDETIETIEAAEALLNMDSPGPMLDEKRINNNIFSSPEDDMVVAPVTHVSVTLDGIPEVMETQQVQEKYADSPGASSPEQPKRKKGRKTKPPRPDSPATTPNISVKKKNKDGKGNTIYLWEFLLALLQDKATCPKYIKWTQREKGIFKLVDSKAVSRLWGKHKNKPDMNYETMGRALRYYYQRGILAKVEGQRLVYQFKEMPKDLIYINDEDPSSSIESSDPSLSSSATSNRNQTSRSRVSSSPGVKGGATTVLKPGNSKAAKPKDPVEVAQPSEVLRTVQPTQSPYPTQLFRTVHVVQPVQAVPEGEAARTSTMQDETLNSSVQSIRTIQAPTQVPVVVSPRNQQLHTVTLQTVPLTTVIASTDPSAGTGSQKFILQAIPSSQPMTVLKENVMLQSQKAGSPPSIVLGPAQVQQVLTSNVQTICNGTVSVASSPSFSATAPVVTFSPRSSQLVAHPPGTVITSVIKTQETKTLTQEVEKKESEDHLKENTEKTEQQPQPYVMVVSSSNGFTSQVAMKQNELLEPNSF
Procedure, shortened: as §1

EHF = biological target: T5, EHF (Homo sapiens, UniProt Q9NZC4 1-300); conditions: protein: recombinant; tags: N-terminal GST; dsDNA, one strand shown
T5 sequence: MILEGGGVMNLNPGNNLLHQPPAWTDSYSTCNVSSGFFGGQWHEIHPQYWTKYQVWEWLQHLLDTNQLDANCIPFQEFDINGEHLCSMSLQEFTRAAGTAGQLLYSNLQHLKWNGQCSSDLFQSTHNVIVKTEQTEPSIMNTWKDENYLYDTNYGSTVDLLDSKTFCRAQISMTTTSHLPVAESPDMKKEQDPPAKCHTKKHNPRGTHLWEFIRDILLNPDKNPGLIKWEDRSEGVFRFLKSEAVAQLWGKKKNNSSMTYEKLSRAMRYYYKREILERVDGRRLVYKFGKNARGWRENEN
Procedure, shortened: as §1

SPI1 = SPI1 (Homo sapiens, UniProt P17947 1-270); conditions: protein: recombinant; tags: N-terminal GST; dsDNA, one strand shown
Procedure, shortened: as §1

SPIB = SPIB (Homo sapiens, UniProt Q01892 1-262); conditions: protein: recombinant; tags: N-terminal GST; dsDNA, one strand shown
Sequence of SPIB (Q01892 whole entry): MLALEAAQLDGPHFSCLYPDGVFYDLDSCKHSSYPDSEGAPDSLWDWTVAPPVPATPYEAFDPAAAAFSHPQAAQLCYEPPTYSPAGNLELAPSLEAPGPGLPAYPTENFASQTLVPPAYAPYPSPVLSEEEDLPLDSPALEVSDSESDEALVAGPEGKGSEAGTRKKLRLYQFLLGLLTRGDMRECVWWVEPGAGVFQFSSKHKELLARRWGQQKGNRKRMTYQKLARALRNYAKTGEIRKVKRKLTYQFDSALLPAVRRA
Procedure, shortened: as §1

ELK3 = biological target: T6, ELK3 (Homo sapiens, UniProt P41970 1-407); conditions: protein: recombinant; tags: N-terminal GST; dsDNA, one strand shown
T6 sequence: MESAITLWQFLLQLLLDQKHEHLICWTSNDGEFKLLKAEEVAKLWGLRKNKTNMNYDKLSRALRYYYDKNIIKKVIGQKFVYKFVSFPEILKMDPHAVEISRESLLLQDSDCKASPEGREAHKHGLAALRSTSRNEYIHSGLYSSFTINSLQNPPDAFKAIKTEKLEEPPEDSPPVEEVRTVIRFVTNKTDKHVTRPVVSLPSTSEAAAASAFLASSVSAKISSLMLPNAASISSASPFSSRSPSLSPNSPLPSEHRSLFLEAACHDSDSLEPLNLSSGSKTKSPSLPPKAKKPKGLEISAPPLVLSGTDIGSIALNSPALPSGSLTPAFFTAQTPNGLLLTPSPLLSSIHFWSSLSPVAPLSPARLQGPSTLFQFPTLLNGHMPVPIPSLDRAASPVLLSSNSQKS
Procedure, shortened: as §1

FEV = biological target: T7, FEV (Homo sapiens, UniProt Q99581 1-238); conditions: protein: recombinant; tags: N-terminal GST; dsDNA, one strand shown
T7 sequence: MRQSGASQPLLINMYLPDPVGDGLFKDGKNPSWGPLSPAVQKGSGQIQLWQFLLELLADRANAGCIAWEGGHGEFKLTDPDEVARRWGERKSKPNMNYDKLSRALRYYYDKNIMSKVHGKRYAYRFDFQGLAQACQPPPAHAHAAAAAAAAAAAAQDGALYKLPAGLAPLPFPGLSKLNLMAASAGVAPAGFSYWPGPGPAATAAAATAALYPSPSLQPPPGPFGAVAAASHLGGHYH
Procedure, shortened: as §1

ETV5 = ETV5 (Homo sapiens, UniProt P41161 1-510); conditions: protein: recombinant; tags: N-terminal GST; dsDNA, one strand shown
Sequence of ETV5 (P41161 whole entry): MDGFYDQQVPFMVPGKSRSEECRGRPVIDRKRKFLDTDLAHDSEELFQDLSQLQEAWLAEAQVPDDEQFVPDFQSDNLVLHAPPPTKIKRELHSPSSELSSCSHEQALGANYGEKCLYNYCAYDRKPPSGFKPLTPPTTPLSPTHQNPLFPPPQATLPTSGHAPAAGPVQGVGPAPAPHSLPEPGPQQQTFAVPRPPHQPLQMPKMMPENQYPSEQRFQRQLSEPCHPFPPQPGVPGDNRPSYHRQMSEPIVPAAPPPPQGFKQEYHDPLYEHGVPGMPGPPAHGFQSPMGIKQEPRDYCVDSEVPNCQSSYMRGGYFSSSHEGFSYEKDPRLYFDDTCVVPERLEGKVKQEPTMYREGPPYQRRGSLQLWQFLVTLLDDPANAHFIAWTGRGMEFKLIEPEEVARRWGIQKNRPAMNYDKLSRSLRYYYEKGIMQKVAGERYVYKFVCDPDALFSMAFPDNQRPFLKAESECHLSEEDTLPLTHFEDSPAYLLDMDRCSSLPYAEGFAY
Procedure, shortened: as §1

HSF1 = HSF1 (Homo sapiens, UniProt Q00613 1-529); conditions: protein: recombinant; tags: N-terminal GST; chain copies: 3; dsDNA, one strand shown
Sequence of HSF1 (Q00613 whole entry): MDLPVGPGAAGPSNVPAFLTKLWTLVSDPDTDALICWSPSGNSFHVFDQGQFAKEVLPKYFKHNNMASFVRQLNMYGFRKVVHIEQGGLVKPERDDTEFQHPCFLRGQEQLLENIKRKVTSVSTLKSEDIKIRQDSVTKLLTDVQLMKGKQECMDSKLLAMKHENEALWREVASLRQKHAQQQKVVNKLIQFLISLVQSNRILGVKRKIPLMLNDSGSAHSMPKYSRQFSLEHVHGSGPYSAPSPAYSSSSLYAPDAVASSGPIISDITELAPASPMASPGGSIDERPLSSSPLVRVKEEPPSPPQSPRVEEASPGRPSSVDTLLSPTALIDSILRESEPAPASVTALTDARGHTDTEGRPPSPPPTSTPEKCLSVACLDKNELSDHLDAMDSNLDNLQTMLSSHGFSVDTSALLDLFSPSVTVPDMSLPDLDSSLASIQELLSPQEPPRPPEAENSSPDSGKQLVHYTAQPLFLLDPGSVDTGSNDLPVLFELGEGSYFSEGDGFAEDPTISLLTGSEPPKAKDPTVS
Procedure, shortened: as §1

SPIC = biological target: T8, SPIC (Homo sapiens, UniProt Q8N5J4 1-248); conditions: protein: recombinant; tags: N-terminal GST; dsDNA, one strand shown
T8 sequence: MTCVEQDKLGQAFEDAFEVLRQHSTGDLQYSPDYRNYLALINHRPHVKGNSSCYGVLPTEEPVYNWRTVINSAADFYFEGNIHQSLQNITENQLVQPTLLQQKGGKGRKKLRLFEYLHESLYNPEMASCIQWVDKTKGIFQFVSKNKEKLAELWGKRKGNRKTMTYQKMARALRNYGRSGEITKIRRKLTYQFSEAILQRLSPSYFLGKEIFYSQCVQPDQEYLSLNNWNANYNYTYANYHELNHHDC
Procedure, shortened: as §1

ELF4 = ELF4 (Homo sapiens, UniProt Q99607 1-663); conditions: protein: recombinant; tags: N-terminal GST; dsDNA, one strand shown
Sequence of ELF4 (Q99607 whole entry): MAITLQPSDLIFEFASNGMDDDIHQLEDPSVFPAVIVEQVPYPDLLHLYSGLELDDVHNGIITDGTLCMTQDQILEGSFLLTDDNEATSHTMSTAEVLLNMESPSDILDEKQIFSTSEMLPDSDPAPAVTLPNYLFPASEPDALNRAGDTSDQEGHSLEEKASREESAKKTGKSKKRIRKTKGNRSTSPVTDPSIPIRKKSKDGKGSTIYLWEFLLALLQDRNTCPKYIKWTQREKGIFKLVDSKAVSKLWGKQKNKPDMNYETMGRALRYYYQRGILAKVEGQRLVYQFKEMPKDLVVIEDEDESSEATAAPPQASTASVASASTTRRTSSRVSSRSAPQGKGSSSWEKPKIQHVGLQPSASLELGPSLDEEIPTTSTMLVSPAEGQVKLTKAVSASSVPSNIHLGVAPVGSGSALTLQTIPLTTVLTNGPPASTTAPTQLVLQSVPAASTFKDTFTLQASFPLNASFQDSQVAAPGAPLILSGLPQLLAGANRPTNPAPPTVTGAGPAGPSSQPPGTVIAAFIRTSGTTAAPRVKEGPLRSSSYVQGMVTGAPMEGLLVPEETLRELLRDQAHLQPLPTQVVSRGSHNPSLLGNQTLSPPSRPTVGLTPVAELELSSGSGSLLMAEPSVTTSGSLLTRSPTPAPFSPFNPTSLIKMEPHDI
Procedure, shortened: as §1

ELK4 = biological target: T9, ELK4 (Homo sapiens, UniProt P28324-2 1-405); conditions: protein: recombinant; tags: N-terminal GST; dsDNA, one strand shown
T9 sequence: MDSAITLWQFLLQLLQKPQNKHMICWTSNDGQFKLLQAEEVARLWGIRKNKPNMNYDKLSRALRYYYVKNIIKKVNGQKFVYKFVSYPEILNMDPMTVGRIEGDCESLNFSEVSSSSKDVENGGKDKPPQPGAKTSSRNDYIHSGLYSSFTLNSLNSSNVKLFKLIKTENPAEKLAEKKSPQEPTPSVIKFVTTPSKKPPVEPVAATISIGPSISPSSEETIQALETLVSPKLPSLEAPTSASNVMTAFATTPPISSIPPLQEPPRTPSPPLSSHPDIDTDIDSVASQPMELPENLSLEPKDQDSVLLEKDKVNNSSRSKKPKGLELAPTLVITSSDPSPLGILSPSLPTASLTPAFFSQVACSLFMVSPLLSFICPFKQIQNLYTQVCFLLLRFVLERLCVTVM
Procedure, shortened: as §1

ETV2 = biological target: T10, ETV2 (Homo sapiens, UniProt O00321 1-342); conditions: protein: recombinant; tags: N-terminal GST; dsDNA, one strand shown
T10 sequence: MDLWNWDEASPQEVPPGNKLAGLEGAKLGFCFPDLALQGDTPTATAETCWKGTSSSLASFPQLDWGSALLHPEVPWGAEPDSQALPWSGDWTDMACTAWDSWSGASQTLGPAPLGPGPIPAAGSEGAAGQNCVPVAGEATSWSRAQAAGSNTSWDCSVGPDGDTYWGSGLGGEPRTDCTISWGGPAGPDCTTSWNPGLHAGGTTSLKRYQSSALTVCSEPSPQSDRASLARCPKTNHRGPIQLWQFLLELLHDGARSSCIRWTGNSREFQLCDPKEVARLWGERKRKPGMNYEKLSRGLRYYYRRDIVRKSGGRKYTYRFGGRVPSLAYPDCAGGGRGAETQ
Procedure, shortened: as §1

ELF3 = biological target: T11, ELF3 (Homo sapiens, UniProt P78545 1-371); conditions: protein: recombinant; tags: N-terminal GST; dsDNA, one strand shown
T11 sequence: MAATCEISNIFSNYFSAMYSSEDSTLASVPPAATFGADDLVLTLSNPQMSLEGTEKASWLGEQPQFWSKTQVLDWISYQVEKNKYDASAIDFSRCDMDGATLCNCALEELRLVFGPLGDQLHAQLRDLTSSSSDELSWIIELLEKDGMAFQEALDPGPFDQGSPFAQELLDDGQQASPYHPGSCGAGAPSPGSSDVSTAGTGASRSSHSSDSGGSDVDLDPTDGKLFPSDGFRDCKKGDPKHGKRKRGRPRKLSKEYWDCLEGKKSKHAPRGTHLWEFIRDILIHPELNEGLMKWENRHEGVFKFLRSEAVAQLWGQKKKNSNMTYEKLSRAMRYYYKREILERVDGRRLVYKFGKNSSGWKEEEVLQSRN
Procedure, shortened: as §1

CRX = CRX (Homo sapiens, UniProt O43186 1-299); conditions: protein: recombinant; tags: N-terminal GST; dsDNA, one strand shown
Sequence of CRX (O43186 whole entry): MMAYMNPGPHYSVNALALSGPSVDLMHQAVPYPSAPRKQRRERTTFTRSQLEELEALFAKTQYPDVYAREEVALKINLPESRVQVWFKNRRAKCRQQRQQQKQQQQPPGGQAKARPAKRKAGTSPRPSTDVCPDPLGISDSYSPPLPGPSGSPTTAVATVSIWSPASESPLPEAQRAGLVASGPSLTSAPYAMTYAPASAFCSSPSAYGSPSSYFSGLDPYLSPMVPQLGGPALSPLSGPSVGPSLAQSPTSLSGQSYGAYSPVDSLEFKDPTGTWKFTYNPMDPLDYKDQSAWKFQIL
Procedure, shortened: as §1

ETV1 = ETV1 (Homo sapiens, UniProt P50549 1-477); conditions: protein: recombinant; tags: N-terminal GST; dsDNA, one strand shown
Sequence of ETV1 (P50549 whole entry): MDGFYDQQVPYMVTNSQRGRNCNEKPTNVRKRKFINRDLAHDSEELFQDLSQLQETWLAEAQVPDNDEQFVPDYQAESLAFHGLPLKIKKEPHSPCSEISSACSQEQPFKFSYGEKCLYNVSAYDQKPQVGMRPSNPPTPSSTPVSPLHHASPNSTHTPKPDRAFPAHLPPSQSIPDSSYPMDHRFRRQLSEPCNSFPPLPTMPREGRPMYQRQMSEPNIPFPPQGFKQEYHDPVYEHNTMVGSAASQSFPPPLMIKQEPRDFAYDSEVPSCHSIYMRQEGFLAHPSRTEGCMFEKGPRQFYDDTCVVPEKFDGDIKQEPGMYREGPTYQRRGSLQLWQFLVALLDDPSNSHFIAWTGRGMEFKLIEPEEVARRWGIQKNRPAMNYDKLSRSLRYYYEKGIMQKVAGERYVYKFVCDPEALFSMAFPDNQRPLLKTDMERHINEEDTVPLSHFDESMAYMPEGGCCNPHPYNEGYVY
Procedure, shortened: as §1

## TGTATC
FLI1
  binding signal: 1.65 fold enrichment (6-mer frequency, TF over GST control)
ELK1
  binding signal: 1.39 fold enrichment (6-mer frequency, TF over GST control)
GABPA
  binding signal: 1.45 fold enrichment (6-mer frequency, TF over GST control)
ERG
  binding signal: 1.39 fold enrichment (6-mer frequency, TF over GST control)
ELF1
  binding signal: 1.38 fold enrichment (6-mer frequency, TF over GST control)
EHF
  binding signal: 1.36 fold enrichment (6-mer frequency, TF over GST control)
SPI1
  binding signal: 1.37 fold enrichment (6-mer frequency, TF over GST control)
SPIB
  binding signal: 1.45 fold enrichment (6-mer frequency, TF over GST control)
ELK3
  binding signal: 1.44 fold enrichment (6-mer frequency, TF over GST control)
FEV
  binding signal: 1.41 fold enrichment (6-mer frequency, TF over GST control)
ETV5
  binding signal: 1.4 fold enrichment (6-mer frequency, TF over GST control)
HSF1
  binding signal: 1.16 fold enrichment (6-mer frequency, TF over GST control)
SPIC
  binding signal: 1.46 fold enrichment (6-mer frequency, TF over GST control)
ELF4
  binding signal: 1.44 fold enrichment (6-mer frequency, TF over GST control)
ELK4
  binding signal: 1.46 fold enrichment (6-mer frequency, TF over GST control)
ETV2
  binding signal: 1.36 fold enrichment (6-mer frequency, TF over GST control)
ELF3
  binding signal: 1.41 fold enrichment (6-mer frequency, TF over GST control)
CRX
  binding signal: 1.15 fold enrichment (6-mer frequency, TF over GST control)
ETV1
  binding signal: 1.37 fold enrichment (6-mer frequency, TF over GST control)

— PMC7862700, “An all-to-all approach to the identification of sequence-specific readers for epigenetic DNA modifications on cytosine”
